The nature of assay [1]: NCI Yeast Anticancer Drug Screen. Data for the mec2-1 strain (AID 157). The note with it: S. cerevisiae mec2-1 strain, active compounds read high. The essentials:
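Readout is yeast growth inhibition, normalised to vehicle-treated controls, in the mec2-1 strain exposed to compound.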

Assay [2] can be described thus: NCI Yeast Anticancer Drug Screen. Data for the sgs1 mgt1 strain (AID 161).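 Also: 0% = growth of cultures given vehicle only.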 To be noted: S. cerevisiae sgs1 mgt1 strain, active compounds read high. The procedure, abridged: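 Growth of a repair-deficient yeast mutant was monitored after compound treatment and expressed as inhibition relative to vehicle-treated cultures.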
A short description of assay [3]: NCI Yeast Anticancer Drug Screen. Data for the cln2 rad14 strain (AID 165).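 Also: 0% = growth equal to vehicle treated cultures.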 The note with it: S. cerevisiae cln2 rad14 strain, active compounds read high. The procedure, abridged:
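Relative to vehicle controls, growth inhibition of compound-treated cln2 rad14 yeast was recorded.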

Assay [4] can be described thus: NCI Yeast Anticancer Drug Screen. Data for the bub3 strain (AID 167). To be noted: S. cerevisiae bub3 mutant strain, active compounds read high. The essentials: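 Yeast carrying a defined mutation is treated with each compound, and growth is compared with that of vehicle-exposed cells to give inhibition.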
Assay [5] in a line: NCI Yeast Anticancer Drug Screen. Data for the mlh1 rad18 strain (AID 175). The note with it: S. cerevisiae mlh1 rad18 strain growth inhibition, active compounds read high. The procedure, abridged:
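Test agents were incubated with a yeast strain of defined genotype (DNA damage repair defect). Inhibition of growth was derived by comparison with vehicle-exposed cultures.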

Assay [6] is described as follows: NCI Yeast Anticancer Drug Screen. Data for the rad50 strain (AID 155).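 Also: 0% = growth of vehicle-only cultures of the same strain.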 The note with it: S. cerevisiae rad50 strain growth inhibition, active compounds read high. The procedure, abridged:
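Genetically altered yeast (DNA repair pathway); compound treatment; growth inhibition vs vehicle ctrl.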

The mark [7] stands for this setting: at 5.0 µM (retest, dose inferred, filed as 0.5).
Setting [8] is: at 50.0 µM (retest, dose inferred, filed as 5.0).

Several values for one entry are separate records, joined by “and”; a condition that tells them apart may be missing. Equal values may be shown once. About 79,000 compounds went through this panel and 15% of them were active in at least one assay; those are over-represented in the sample as a whole. Values without a mark were called inactive. Activity calls are given as the source filed them. Rule as the data show it: active = growth inhibition above about 70%; inactive = the rest.

For `CC[C@@H]1O[C@@H]([C@@H]2CC[C@](O)([C@]3(C)CC[C@@H]([C@@H](C)[C@@]4(O)CC[C@H](C)[C@@H](C[C@@]5(O)O[C@@H]([C@@H](C)[C@H](O)C[C@H]6CC[C@H](C)[C@@H]([C@@H](C)C(=O)O)O6)CC[C@@H]5C)O4)O3)O2)CC[C@@]1(C)O`, the growth inhibition in assay [1] (setting [7]) was 34%; in assay [1] (setting [8]), 94% (active); in assay [1] (at 50.0 µM), 90.2% (active); in assay [2] (setting [7]), -9%; in assay [2] (setting [8]), 92% (active); in assay [2] (at 50.0 µM), 89.2% (active). In addition, the growth inhibition in assay [3] (setting [7]) is 58%; in assay [3] (setting [8]), 92% (active); in assay [3] (at 50.0 µM), 88.2% (active); in assay [4] (setting [7]) it was -14%; in assay [4] (setting [8]), 93% (active); in assay [4] (at 50.0 µM), 87.2% (active). Also, the growth inhibition in assay [5] (setting [7]) was -18%; in assay [5] (setting [8]) it was 93% (active); in assay [5] (at 50.0 µM), 87.7% (active).
As for `O=C1NC(=O)/C(=C/c2ccc(S(=O)(=O)N/N=C\C(O)C(O)C(O)C(O)CO)cc2)N1` (stereo not drawn), the growth inhibition in assay [6] (at 50.0 µM) is 3.55% and -20.8% and 1.5%; in assay [1] (at 50.0 µM), -3.7% and 38.8% and 12.5%; in assay [2] (at 50.0 µM), -19.6% and 19.2% and -13.3%; in assay [3] (at 50.0 µM), 2.3% and 4.95% and 8.9%; in assay [4] (at 50.0 µM), -17.4% and -6.2% and 3.65%; in assay [5] (at 50.0 µM), 15.4% and 28.7% and 13.4%.
As for `Cc1ccc(NN)cc1`, the growth inhibition in assay [6] (setting [7]) was 23%; in assay [6] (setting [8]), 97% (active); in assay [6] (at 50.0 µM), 83.8% (active); in assay [2] (setting [7]), 26%; in assay [2] (setting [8]) it was 46%; in assay [2] (at 50.0 µM), 70.3% (active). The growth inhibition in assay [3] (setting [7]) was 4%; in assay [3] (setting [8]) it was 75% (active); in assay [3] (at 50.0 µM), 21.1%; in assay [4] (setting [7]), 3%; in assay [4] (setting [8]) it was 96% (active); in assay [4] (at 50.0 µM), 52.6%. Also, the results for the growth inhibition in assay [5] (setting [7]), in assay [5] (setting [8]) and in assay [5] (at 50.0 µM) were 11%, 94% (active) and 80.5% (active), respectively.
`CC(C)O[C@H]1N(C2CC(N=[N+]=[N-])C(CO)O2)C(=O)NC(=O)[C@]1(C)Br` (stereo partly drawn): the growth inhibition in assay [6] (setting [7]) is 14%; in assay [6] (setting [8]), 48%; in assay [6] (at 50.0 µM), 87.1% (active); in assay [2] (setting [7]), 0%; in assay [2] (setting [8]), 56%; in assay [2] (at 50.0 µM) it was 90.5% (active). The growth inhibition in assay [4] (setting [7]) was -7%; in assay [4] (setting [8]), 40%; in assay [4] (at 50.0 µM), 90.5% (active); in assay [5] (setting [7]), -4%; in assay [5] (setting [8]), 63%; in assay [5] (at 50.0 µM), 91.1% (active).
As for `S=C(CSc1ccccc1)Nc1cccc2ccccc12`, the growth inhibition in assay [6] (setting [7]) is 15%; in assay [6] (setting [8]) it was 82% (active); in assay [6] (at 50.0 µM) it was 77% (active); in assay [1] (setting [7]), -12%; in assay [1] (setting [8]) it was 51%; in assay [1] (at 50.0 µM), 28.4%. Further, the growth inhibition was -4% in assay [2] (setting [7]); 67% in assay [2] (setting [8]); 31.3% in assay [2] (at 50.0 µM); 4% in assay [4] (setting [7]); 81% (active) in assay [4] (setting [8]); 81.7% (active) in assay [4] (at 50.0 µM). Also, the growth inhibition in assay [5] (setting [7]) is 1%; in assay [5] (setting [8]), 81% (active); in assay [5] (at 50.0 µM) it was 79.5% (active).
For `CCOC(=O)c1c(N2CCCC2)nsc1Nc1ccc(F)cc1`, the growth inhibition in assay [1] (setting [7]) was -1%; in assay [1] (setting [8]) it was 93% (active); in assay [1] (at 50.0 µM), 87.2% (active); in assay [2] (setting [7]), 13%; in assay [2] (setting [8]), 90% (active); in assay [2] (at 50.0 µM), 92% (active). The growth inhibition was 2% in assay [3] (setting [7]); 75% (active) in assay [3] (setting [8]); 45% in assay [3] (at 50.0 µM); 1% in assay [4] (setting [7]); 92% (active) in assay [4] (setting [8]); 94.8% (active) in assay [4] (at 50.0 µM). Also, the growth inhibition in assay [5] (setting [7]) is -2%; in assay [5] (setting [8]), 88% (active); in assay [5] (at 50.0 µM), 93.5% (active).
With `CCCCCCCCCCC(O)CN1CCN(c2cccc(Cl)c2)CC1` (stereo not drawn), the growth inhibition in assay [1] (setting [7]) is 99% (active); in assay [1] (setting [8]) it was 99% (active); in assay [1] (at 50.0 µM), 98.7% (active); in assay [2] (setting [7]), 99% (active); in assay [2] (setting [8]), 99% (active); in assay [2] (at 50.0 µM) it was 99.2% (active). The growth inhibition in assay [3] (setting [7]) was 97% (active); in assay [3] (setting [8]) it was 98% (active); in assay [3] (at 50.0 µM) it was 97.2% (active); in assay [4] (setting [7]) it was 96% (active); in assay [4] (setting [8]), 99% (active); in assay [4] (at 50.0 µM), 90.3% (active). Besides, the growth inhibition was 99% (active) in assay [5] (setting [7]), 99% (active) in assay [5] (setting [8]) and 99.2% (active) in assay [5] (at 50.0 µM).

The values above are taken from PubChem BioAssay (NCI).
